The supplement of paper PMC10849652
The full data set covers some 7,900 targets. This sample favours those with a hit. About 0.6% of all pairs of compound and target were hits.

Columns and labels:
Experiment in all cases: log2 fold change, soluble protein after heating vs DMSO (PISA); higher = thermal stabilisation; K562 cells, 10 uM, 30 min; active = over 0.2 and 3.5 SD of the protein, either way, in both replicates (recomputed)
[1] = compound: C#Cc1cccc(Nc2ncnc3cc(OCCOC)c(OCCOC)cc23)c1 [erlotinib]
In short: (§1)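 K562 cells at 2×10^6 cells/mL were treated for 30 min with 10 μM compound, and aliquots were heated for 3 min over 48°C-58°C before pooling. Extraction used PBS with 0.5% NP-40 at 4°C, and soluble protein was the supernatant after 21,000xg for 90 min, measured by TMTpro 16plex LC-MS/MS with channel sums equalised. Thermal stability values, relative to control samples and from duplicates, are log2 fold changes.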

[2] = compound: C/C(=N\NC(=O)C1=CC(=CC=C1)S(=O)(=O)N2CCOCC2)/C3=C(C=CC(=C3)Cl)O
In short: as §1

[3] = compound: C1=CC(=C(C=C1Cl)C2=NC3=NC=CN=C3C(=N2)NC4=CC=NC=C4)F
In short: as §1

[4] = compound: C1=CC(=CC=C1C2=NC3=C(N2)C=C(C=C3)C(=O)N)OC4=CC=C(C=C4)Cl
In short: as §1

[5] = compound: C1=CC2=C(C=CC(=C2)/C=C\3/C(=O)NC(=NCC4=CC=CS4)S3)N=C1
In short: as §1

[6] = compound: C1=CC2=NC=CN=C2C=C1/C=C/3\C(=O)NC(=O)S3
In short: as §1

[7] = compound: C1=CC=C(C=C1)C2=NC(=C(N2)C3=CC=NC=C3)C4=CC(=C(C=C4)Cl)O
In short: as §1

[8] = compound: C1=CC=C2C(=C1)C3=NNC4=CC=CC(=C43)C2=O
In short: as §1

[9] = compound: C1CCN(C1)C(=O)NC2=CC=CC(=C2)NC3=NC=C(C(=N3)NCCC4=CN=CN4)Br
In short: as §1

[10] = compound: C1CN(CCC1(CC2=CC=C(C=C2)Cl)N)C3=NC=NC4=C3C=CN4
In short: as §1

Measured: log2 fold change

CNTN4 (UniProt Q8IWV2)
inactive: [1] 0.284 | [3] 0.012 | [4] 0.018 | [5] 0.179 | [6] -0.095 | [7] 0.05 | [8] 0.097 | [9] -0.097 | [10] 0.194
active: [2] -0.641

CPSF6 isoform 2 (UniProt Q16630)
UniProt Q16630, sequence (Q16630 whole entry, looked up): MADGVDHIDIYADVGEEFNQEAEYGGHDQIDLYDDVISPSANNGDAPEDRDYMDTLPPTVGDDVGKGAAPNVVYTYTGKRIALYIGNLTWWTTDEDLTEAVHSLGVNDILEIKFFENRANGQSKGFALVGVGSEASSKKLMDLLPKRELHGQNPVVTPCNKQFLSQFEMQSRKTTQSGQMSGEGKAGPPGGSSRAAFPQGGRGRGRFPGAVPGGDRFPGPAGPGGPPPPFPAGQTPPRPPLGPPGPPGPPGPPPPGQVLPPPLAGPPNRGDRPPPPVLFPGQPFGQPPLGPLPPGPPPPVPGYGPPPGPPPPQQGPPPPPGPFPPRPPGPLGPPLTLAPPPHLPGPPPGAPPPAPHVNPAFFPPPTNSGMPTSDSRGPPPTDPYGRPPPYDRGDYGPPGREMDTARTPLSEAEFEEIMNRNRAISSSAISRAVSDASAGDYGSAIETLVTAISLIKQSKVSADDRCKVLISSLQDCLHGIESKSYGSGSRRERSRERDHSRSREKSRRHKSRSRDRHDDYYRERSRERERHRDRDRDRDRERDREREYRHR
inactive: [1] 0.023 | [2] 0.079 | [3] -0.072 | [4] 0.122 | [5] -0.04 | [6] -0.026 | [7] -0.002 | [8] -0.016 | [9] -0.021 | [10] -0.135

CRTC2 (UniProt Q53ET0)
inactive: [1] 0.194 | [2] 0.151 | [3] 0.039 | [4] 0.035 | [5] 0.093 | [6] 0.073 | [7] -0.129 | [8] -0.14 | [9] -0.233 | [10] 0.08

CLUH, A0A494C0R8
inactive: [1] -0.008 | [2] -0.081 | [3] 0.253 | [4] -0.107 | [5] 0.127 | [6] 0.235 | [7] -0.081 | [8] 0.03 | [9] 0.07 | [10] 0.05

COCH (UniProt O43405)
UniProt O43405, sequence (O43405 whole entry, looked up): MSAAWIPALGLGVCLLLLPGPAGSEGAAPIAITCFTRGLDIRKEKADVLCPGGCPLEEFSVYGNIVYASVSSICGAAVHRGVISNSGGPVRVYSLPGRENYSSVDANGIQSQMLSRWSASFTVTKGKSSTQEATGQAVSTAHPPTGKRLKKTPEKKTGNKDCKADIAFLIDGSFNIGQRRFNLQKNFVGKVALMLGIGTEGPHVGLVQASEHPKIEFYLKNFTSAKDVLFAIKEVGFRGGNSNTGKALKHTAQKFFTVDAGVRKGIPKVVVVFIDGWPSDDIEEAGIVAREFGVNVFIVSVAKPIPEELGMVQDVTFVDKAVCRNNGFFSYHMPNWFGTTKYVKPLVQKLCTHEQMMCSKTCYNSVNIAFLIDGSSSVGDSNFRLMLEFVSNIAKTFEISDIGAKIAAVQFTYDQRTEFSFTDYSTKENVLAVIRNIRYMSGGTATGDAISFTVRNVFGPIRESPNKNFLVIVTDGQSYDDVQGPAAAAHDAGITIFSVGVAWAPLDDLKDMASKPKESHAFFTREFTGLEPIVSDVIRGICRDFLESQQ
inactive: [1] -0.083 | [2] -0.028 | [3] -0.044 | [4] 0.007 | [5] -0.098 | [6] 0.007 | [7] -0.002 | [8] -0.072 | [9] -0.043 | [10] -0.101

CAVIN1 (UniProt Q6NZI2)
inactive: [1] -0.06 | [2] -0.085 | [3] -0.309 | [4] 0.121 | [5] -0.04 | [6] -0.002 | [7] 0.274 | [8] 0.07 | [9] 0.062 | [10] -0.137

COMMD2 (UniProt Q86X83)
inactive: [1] 0.114 | [2] 0.049 | [3] -0.053 | [4] 0.085 | [5] 0.091 | [6] -0.02 | [7] -0.017 | [8] 0.058 | [9] 0.071 | [10] -0.119

CS (UniProt O75390)
inactive: [1] 0.028 | [2] 0.035 | [3] 0.033 | [4] 0.002 | [5] 0.051 | [6] -0.009 | [7] 0.072 | [8] -0.064 | [9] -0.015 | [10] 0.035

CPQ (UniProt Q9Y646)
inactive: [1] 0.013 | [2] 0.002 | [3] 0.051 | [4] 0 | [5] 0.05 | [6] 0.004 | [7] 0.07 | [8] 0 | [9] -0.027 | [10] 0.125

COA6 isoform 2 (UniProt Q5JTJ3)
inactive: [1] 0.012 | [2] 0.022 | [3] 0.045 | [4] 0.007 | [5] 0.023 | [6] 0.062 | [7] -0.053 | [8] -0.108 | [9] 0.047 | [10] 0.02

CSTF3 (UniProt Q12996)
inactive: [1] -0.038 | [2] 0.012 | [3] -0.003 | [4] 0.015 | [5] 0.014 | [6] 0.077 | [7] -0.032 | [8] 0.035 | [9] 0.027 | [10] -0.027

CSNK2A1 (UniProt P68400)
inactive: [1] -0.03 | [2] -0.011 | [3] 0.006 | [4] 0.024 | [5] 0.139 | [7] -0.041 | [8] 0.094 | [9] -0.003 | [10] -0.013
active: [6] 0.296

CCDC59 (UniProt Q9P031)
UniProt Q9P031, sequence (Q9P031 whole entry, looked up): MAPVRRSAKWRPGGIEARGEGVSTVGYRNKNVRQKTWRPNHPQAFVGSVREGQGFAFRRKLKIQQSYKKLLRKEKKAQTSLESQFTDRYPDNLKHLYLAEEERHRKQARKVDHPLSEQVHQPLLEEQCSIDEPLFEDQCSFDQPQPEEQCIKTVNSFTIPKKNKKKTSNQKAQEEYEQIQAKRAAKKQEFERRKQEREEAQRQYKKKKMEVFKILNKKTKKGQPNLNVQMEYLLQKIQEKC
inactive: [1] -0.118 | [2] -0.127 | [3] -0.192 | [4] 0.071 | [5] -0.136 | [6] -0.014 | [7] -0.091 | [8] 0.069 | [9] 0.054 | [10] -0.027

CSNK1A1 (UniProt P48729)
inactive: [1] 0.073 | [2] 0.002 | [3] -0.028 | [4] -0.002 | [5] -0.008 | [6] 0.018 | [7] -0.029 | [8] -0.088 | [9] 0.001 | [10] -0.064

CHMP4B (UniProt Q9H444)
inactive: [1] 0.018 | [2] -0.006 | [3] 0.024 | [4] 0.013 | [5] -0.014 | [6] 0.057 | [7] 0.043 | [8] -0.001 | [9] 0.083 | [10] 0.035

CIZ1 (UniProt Q9ULV3)
UniProt Q9ULV3, sequence (Q9ULV3 whole entry, looked up): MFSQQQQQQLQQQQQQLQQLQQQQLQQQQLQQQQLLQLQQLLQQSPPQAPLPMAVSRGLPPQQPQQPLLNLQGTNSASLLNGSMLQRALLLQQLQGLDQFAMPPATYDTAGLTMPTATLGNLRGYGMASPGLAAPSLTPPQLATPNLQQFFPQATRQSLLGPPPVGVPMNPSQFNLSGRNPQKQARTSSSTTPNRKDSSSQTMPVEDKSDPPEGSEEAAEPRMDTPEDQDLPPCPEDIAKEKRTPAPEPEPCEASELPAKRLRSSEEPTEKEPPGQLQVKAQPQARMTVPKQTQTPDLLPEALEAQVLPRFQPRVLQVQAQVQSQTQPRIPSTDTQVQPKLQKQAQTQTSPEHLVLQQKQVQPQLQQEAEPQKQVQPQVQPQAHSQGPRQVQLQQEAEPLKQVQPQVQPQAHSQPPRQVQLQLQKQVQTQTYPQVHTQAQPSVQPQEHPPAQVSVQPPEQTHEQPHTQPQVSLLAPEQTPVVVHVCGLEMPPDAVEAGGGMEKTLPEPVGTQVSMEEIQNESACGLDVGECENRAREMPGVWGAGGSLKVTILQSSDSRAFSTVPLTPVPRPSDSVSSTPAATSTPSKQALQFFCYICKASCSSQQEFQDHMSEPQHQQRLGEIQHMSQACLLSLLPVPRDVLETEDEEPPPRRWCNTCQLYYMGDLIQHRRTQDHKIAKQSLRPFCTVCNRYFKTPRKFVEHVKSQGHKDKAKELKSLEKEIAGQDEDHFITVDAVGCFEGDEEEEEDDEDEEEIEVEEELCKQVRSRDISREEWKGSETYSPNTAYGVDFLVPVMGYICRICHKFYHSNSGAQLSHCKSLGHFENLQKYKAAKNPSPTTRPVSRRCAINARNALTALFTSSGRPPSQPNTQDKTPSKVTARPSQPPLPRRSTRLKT
inactive: [1] 0.002 | [2] 0.024 | [3] 0.032 | [4] 0.069 | [5] 0.009 | [6] 0.083 | [7] -0.092 | [8] -0.085 | [9] 0.034 | [10] -0.016

CKS1B (UniProt P61024)
UniProt P61024, sequence (P61024 whole entry, looked up): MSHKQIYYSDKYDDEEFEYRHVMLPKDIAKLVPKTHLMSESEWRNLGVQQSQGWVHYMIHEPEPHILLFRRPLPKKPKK
inactive: [1] -0.014 | [2] 0 | [3] 0.028 | [4] -0.013 | [5] 0.044 | [6] 0.029 | [7] 0.11 | [8] -0.045 | [9] -0.012 | [10] 0.034

C22orf39 (UniProt Q6P5X5)
inactive: [1] -0.256 | [2] -0.02 | [3] -0.018 | [4] 0.02 | [5] -0.014 | [6] 0.051 | [7] -0.023 | [8] -0.004 | [9] 0.037 | [10] 0.02

CSNK2A2 (UniProt P19784)
active: [5] 0.22 | [6] 0.591
inactive: [1] -0.053 | [2] -0.08 | [3] 0.046 | [4] -0.006 | [7] -0.038 | [8] 0.185 | [9] 0.034 | [10] -0.047

CSE1L (UniProt P55060)
inactive: [1] -0.005 | [2] 0.056 | [3] 0.064 | [4] -0.033 | [5] 0 | [6] 0.052 | [7] 0.012 | [8] -0.044 | [9] 0.028 | [10] -0.04

CDK9 isoform 2 (UniProt P50750)
inactive: [1] 0.043 | [2] -0.005 | [3] -0.174 | [4] 0.024 | [5] -0.084 | [6] 0.05 | [7] 0.059 | [8] -0.076 | [9] -0.001 | [10] -0.059

CCAR1 (UniProt Q8IX12)
inactive: [1] 0.052 | [2] 0.057 | [3] -0.002 | [4] 0.014 | [5] 0.071 | [6] 0.039 | [7] -0.021 | [8] 0.024 | [9] 0.027 | [10] -0.085

CNOT4 isoform 6 (UniProt O95628)
UniProt O95628, sequence (O95628 whole entry, looked up): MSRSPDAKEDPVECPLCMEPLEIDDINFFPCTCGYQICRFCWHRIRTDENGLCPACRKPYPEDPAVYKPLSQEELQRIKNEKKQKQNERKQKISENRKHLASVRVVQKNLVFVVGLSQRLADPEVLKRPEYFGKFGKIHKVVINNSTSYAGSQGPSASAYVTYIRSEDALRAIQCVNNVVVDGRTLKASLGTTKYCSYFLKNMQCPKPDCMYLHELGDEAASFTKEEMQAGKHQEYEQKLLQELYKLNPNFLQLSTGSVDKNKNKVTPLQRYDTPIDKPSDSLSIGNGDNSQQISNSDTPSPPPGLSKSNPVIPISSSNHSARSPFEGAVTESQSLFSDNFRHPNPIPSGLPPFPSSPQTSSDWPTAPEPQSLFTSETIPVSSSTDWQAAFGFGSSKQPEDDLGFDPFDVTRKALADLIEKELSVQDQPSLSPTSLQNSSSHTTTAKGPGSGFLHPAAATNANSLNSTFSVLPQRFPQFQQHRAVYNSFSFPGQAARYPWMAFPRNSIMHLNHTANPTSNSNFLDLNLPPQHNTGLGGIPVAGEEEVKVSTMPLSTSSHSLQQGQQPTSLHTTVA
inactive: [1] 0.004 | [2] 0.06 | [3] 0.026 | [4] 0.014 | [5] 0.03 | [6] 0.003 | [7] -0.007 | [8] -0.043 | [9] -0.011 | [10] 0.044

CPD (UniProt O75976)
UniProt O75976, sequence (O75976 whole entry, looked up): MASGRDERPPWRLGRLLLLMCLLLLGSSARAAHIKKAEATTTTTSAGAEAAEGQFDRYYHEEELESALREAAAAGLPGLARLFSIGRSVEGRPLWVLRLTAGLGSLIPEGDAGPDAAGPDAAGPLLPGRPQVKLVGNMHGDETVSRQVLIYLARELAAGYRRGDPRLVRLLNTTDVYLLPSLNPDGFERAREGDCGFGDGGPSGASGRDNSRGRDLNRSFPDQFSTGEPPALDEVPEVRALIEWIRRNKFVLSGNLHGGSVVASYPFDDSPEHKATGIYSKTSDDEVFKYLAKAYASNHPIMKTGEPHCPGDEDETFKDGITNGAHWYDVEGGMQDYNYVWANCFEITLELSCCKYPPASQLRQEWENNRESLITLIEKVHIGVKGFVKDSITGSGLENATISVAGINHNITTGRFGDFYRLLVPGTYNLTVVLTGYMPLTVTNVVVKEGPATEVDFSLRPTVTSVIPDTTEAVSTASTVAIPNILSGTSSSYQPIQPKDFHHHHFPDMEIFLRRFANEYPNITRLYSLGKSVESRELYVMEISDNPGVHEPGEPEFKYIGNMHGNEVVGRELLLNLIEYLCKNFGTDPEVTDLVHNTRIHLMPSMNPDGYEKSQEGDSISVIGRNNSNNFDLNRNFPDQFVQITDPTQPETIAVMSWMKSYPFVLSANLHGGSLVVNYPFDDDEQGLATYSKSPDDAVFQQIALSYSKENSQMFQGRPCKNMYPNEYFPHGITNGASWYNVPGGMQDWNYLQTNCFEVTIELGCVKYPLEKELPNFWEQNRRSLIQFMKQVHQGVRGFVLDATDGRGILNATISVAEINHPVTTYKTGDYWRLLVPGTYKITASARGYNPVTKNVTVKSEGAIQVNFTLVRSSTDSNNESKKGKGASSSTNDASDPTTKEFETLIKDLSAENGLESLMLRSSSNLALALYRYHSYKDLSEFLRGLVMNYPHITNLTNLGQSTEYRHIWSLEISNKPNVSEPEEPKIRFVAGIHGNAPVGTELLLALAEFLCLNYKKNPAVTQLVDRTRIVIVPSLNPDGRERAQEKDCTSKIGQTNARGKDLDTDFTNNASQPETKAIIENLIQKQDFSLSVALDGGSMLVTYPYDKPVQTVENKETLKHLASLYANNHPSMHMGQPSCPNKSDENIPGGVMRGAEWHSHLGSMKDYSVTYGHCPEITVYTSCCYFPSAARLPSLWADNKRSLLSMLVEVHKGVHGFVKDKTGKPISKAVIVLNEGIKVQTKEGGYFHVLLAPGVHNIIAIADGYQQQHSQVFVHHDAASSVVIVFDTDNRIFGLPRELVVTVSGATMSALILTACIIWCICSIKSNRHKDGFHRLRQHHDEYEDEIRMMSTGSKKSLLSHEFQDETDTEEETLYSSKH
inactive: [1] -0.025 | [2] -0.08 | [3] 0.009 | [4] 0.028 | [5] 0.055 | [6] 0.011 | [7] -0.007 | [8] -0.041 | [9] -0.045 | [10] 0.008

CREB3L2 (UniProt Q70SY1)
inactive: [1] 0.424 | [2] 0.104 | [3] 0.057 | [4] -0.264 | [5] 0.113 | [6] -0.174 | [7] -0.1 | [8] -0.045 | [9] -0.206 | [10] 0.173

CNOT2 (UniProt Q9NZN8)
inactive: [1] 0.043 | [2] 0.059 | [3] 0.009 | [4] -0.024 | [5] 0.016 | [6] 0.045 | [7] -0.031 | [8] -0.042 | [9] -0.019 | [10] -0.034

COX5B (UniProt P10606)
UniProt P10606, sequence (P10606 whole entry, looked up): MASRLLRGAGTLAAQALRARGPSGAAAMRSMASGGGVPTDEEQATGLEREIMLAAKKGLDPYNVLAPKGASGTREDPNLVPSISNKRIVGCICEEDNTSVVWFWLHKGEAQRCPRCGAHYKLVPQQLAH
inactive: [1] -0.068 | [2] 0.062 | [3] 0.16 | [4] -0.041 | [5] 0.032 | [6] 0.03 | [7] 0.114 | [8] -0.023 | [9] -0.067 | [10] -0.003

CA1 (UniProt P00915)
UniProt P00915, sequence (P00915 whole entry, looked up): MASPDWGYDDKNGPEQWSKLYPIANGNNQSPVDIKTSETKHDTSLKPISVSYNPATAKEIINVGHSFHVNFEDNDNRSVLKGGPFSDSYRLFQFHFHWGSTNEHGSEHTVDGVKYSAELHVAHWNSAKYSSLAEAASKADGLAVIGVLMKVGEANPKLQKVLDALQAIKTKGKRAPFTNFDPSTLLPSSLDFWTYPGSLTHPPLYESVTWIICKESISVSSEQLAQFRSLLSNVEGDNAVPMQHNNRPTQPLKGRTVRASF
inactive: [1] -0.025 | [2] 0.022 | [3] 0.03 | [4] 0.006 | [5] -0.079 | [6] 0.009 | [7] 0.064 | [8] 0.004 | [9] 0.018 | [10] 0.054

C1D (UniProt Q13901)
inactive: [1] 0.022 | [2] -0.078 | [3] -0.01 | [4] -0.011 | [5] -0.246 | [6] 0.068 | [7] -0.071 | [8] -0.044 | [9] -0.019 | [10] -0.1

CDK1 (UniProt P06493)
UniProt P06493, sequence (P06493 whole entry, looked up): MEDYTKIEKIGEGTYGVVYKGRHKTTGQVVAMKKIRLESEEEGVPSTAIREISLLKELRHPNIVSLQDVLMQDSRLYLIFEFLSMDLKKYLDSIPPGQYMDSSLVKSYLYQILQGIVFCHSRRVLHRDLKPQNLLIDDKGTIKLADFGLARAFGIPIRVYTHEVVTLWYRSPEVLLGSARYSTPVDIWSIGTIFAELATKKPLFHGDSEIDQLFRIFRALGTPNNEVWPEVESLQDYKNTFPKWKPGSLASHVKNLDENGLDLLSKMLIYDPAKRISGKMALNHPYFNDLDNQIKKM
inactive: [1] 0.045 | [2] 0.06 | [3] 0.021 | [4] 0.003 | [5] -0.054 | [6] 0.018 | [7] 0.003 | [8] -0.003 | [9] 0.007 | [10] -0.009
